# Assay results reported in PubChem BioAssay (NCI).
# About 79,000 compounds went through this panel and 15% of them were active in at least one assay; those are over-represented in the sample as a whole. A number with no mark means an inactive call. The source made the active and inactive calls. Cut-off read from the data, not from the text of the source: active = growth inhibition above about 70%; inactive = the rest.
# Experiments:
# [1] = NCI Yeast Anticancer Drug Screen. Data for the rad52 strain (AID 147);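 note: 0% = growth of vehicle-treated control cultures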; details: S. cerevisiae rad52 mutant growth inhibition, hits give high values
# How it was run: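 Growth of repair-deficient yeast cells was compared between compound-treated and vehicle-treated cultures to give percent inhibition.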
# [2] = NCI Yeast Anticancer Drug Screen. Data for the wt1 strain (AID 149);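 note: 0% = growth of vehicle-treated wt1 cultures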; details: S. cerevisiae wt1 strain (SPY 50644) growth inhibition, hits give high values
# How it was run: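 wt1 yeast, compound-treated; % growth inhibition vs vehicle control.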
# [3] = NCI Yeast Anticancer Drug Screen. Data for the mgt1 strain (AID 153); details: S. cerevisiae mgt1 mutant growth inhibition, hits give high values
# How it was run: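 Compounds were applied to mgt1 mutant yeast, and growth was then compared against vehicle-treated control cultures to give percent inhibition.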
# [4] = NCI Yeast Anticancer Drug Screen. Data for the rad50 strain (AID 155);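 note: 0% = growth of vehicle-only cultures of the same strain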; details: S. cerevisiae rad50 strain growth inhibition, hits give high values
# How it was run: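 Genetically altered yeast (DNA repair pathway); compound treatment; growth inhibition vs vehicle ctrl.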
# [5] = NCI Yeast Anticancer Drug Screen. Data for the mec2-1 strain (AID 157); details: S. cerevisiae mec2-1 strain, hits give high values
# How it was run: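 Compounds were applied to mec2-1 yeast cells. Their growth was then compared with that of vehicle-treated cultures to give growth inhibition.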
# [6] = NCI Yeast Anticancer Drug Screen. Data for the rad14 strain (AID 159);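 note: 0% = growth of vehicle-treated control cultures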; details: S. cerevisiae rad14 strain growth inhibition, hits give high values
# How it was run: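 Test compounds were applied to a repair-deficient yeast strain. Its growth was then compared with that of cultures given vehicle alone, and inhibition was expressed relative to those controls.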
# [7] = NCI Yeast Anticancer Drug Screen. Data for the sgs1 mgt1 strain (AID 161);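 note: 0% = growth of cultures given vehicle only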; details: S. cerevisiae sgs1 mgt1 strain, hits give high values
# How it was run: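 Percent growth inhibition was derived by comparing compound-exposed mutant yeast with vehicle-exposed cultures. The strain carries alterations in DNA damage repair.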
# [8] = NCI Yeast Anticancer Drug Screen. Data for the CLN2oe strain (AID 163);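 note: 0% = growth of vehicle-only control cultures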; details: S. cerevisiae CLN2oe strain, hits give high values
# How it was run: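 Cells of an engineered yeast line with disturbed cell-cycle regulation are treated with compound. Inhibition of growth is then calculated relative to the vehicle-treated reference.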
# [9] = NCI Yeast Anticancer Drug Screen. Data for the cln2 rad14 strain (AID 165);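 note: 0% = growth equal to vehicle treated cultures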; details: S. cerevisiae cln2 rad14 strain, hits give high values
# How it was run: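 Strain: cln2 rad14 yeast, altered in cell cycle control and DNA damage repair. Read-out: growth inhibition vs vehicle.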
# [10] = NCI Yeast Anticancer Drug Screen. Data for the bub3 strain (AID 167); details: S. cerevisiae bub3 mutant strain, hits give high values
# How it was run: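 Yeast carrying a defined mutation is treated with each compound, and growth is compared with that of vehicle-exposed cells to give inhibition.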
# [11] = NCI Yeast Anticancer Drug Screen. Data for the wt2 strain (AID 169);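 note: 0% = growth of vehicle-treated yeast cultures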; details: S. cerevisiae wt2 strain growth inhibition, hits give high values
# How it was run: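 Growth of compound-treated yeast is measured and expressed as inhibition relative to vehicle-only controls.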
# [12] = NCI Yeast Anticancer Drug Screen. Data for the mlh1 strain (AID 171);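 note: 0% = growth of vehicle-treated control cultures of the same strain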; details: S. cerevisiae mlh1 strain growth inhibition, hits give high values
# How it was run: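 Test agents were incubated with yeast bearing a defined DNA damage repair or cell cycle control alteration; values are growth inhibition normalised to vehicle-treated cultures.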
# [13] = NCI Yeast Anticancer Drug Screen. Data for the rad18 strain (AID 177); details: S. cerevisiae rad18 mutant growth inhibition, hits give high values
# How it was run: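 DNA-repair-defective yeast; compound treatment; growth inhibition scored against vehicle.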
# [14] = NCI Yeast Anticancer Drug Screen. Data for the rad50EPP+ strain (AID 151);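 note: 0% = growth of vehicle-treated control cultures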; details: S. cerevisiae rad50 mutant strain, hits give high values
# How it was run: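 Measured: growth inhibition of rad50EPP+ yeast. Reference: vehicle-treated controls. Screen uses strains with defined genetic alterations in DNA damage repair or cell cycle control.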
# [15] = NCI Yeast Anticancer Drug Screen. Data for the sgs1 strain (AID 173);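 note: 0% = growth of vehicle-only control cultures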; details: S. cerevisiae sgs1 mutant, hits give high values
# How it was run: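 Strain with an altered DNA repair or cell cycle pathway exposed to compound. Growth then measured. Value = inhibition versus vehicle control.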
# [16] = NCI Yeast Anticancer Drug Screen. Data for the mlh1 rad18 strain (AID 175); details: S. cerevisiae mlh1 rad18 strain growth inhibition, hits give high values
# How it was run: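 A repair-deficient yeast strain is exposed to test compound, and growth is scored relative to vehicle-treated controls.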
# [17] = at 5.0 µM (retest, dose inferred, filed as 0.5)
# [18] = at 50.0 µM (retest, dose inferred, filed as 5.0)
smiles,measurement,setting,value
Nc1ccc(F)cc1S,growth inhibition,[1]; at 1.2 µM,-2%
same,growth inhibition,[1]; at 3.7 µM,-15%
same,growth inhibition,[1]; at 11.0 µM,-11%
same,growth inhibition,[1]; at 33.0 µM,60%
same,growth inhibition,[1]; at 100.0 µM,98% (active)
same,growth inhibition,[2]; at 1.2 µM,-7%
same,growth inhibition,[2]; at 3.7 µM,1%
same,growth inhibition,[2]; at 11.0 µM,6%
same,growth inhibition,[2]; at 33.0 µM,92% (active)
same,growth inhibition,[2]; at 100.0 µM,99% (active)
same,growth inhibition,[3]; at 1.2 µM,-15%
same,growth inhibition,[3]; at 3.7 µM,-20%
same,growth inhibition,[3]; at 11.0 µM,12%
same,growth inhibition,[3]; at 33.0 µM,92% (active)
same,growth inhibition,[3]; at 100.0 µM,98% (active)
same,growth inhibition,[4]; at 1.2 µM,-23%
same,growth inhibition,[4]; at 3.7 µM,-40%
same,growth inhibition,[4]; [17],16%
same,growth inhibition,[4]; at 11.0 µM,-14%
same,growth inhibition,[4]; at 33.0 µM,61%
same,growth inhibition,[4]; [18],91% (active)
same,growth inhibition,[4]; at 50.0 µM,51.1%
same,growth inhibition,[4]; at 100.0 µM,98% (active)
same,growth inhibition,[5]; at 1.2 µM,-16%
same,growth inhibition,[5]; at 3.7 µM,-15%
same,growth inhibition,[5]; [17],9%
same,growth inhibition,[5]; at 11.0 µM,8%
same,growth inhibition,[5]; at 33.0 µM,81% (active)
same,growth inhibition,[5]; [18],99% (active)
same,growth inhibition,[5]; at 50.0 µM,85.8% (active)
same,growth inhibition,[5]; at 100.0 µM,98% (active)
same,growth inhibition,[6]; at 1.2 µM,-32%
same,growth inhibition,[6]; at 3.7 µM,-18%
same,growth inhibition,[6]; at 11.0 µM,-14%
same,growth inhibition,[6]; at 33.0 µM,70% (active)
same,growth inhibition,[6]; at 100.0 µM,97% (active)
same,growth inhibition,[7]; [17],31%
same,growth inhibition,[7]; [18],100% (active)
same,growth inhibition,[7]; at 50.0 µM,80.5% (active)
same,growth inhibition,[8]; at 1.2 µM,-70%
same,growth inhibition,[8]; at 3.7 µM,-50%
same,growth inhibition,[8]; at 11.0 µM,-24%
same,growth inhibition,[8]; at 33.0 µM,43%
same,growth inhibition,[8]; at 100.0 µM,94% (active)
same,growth inhibition,[9]; [17],46%
same,growth inhibition,[9]; [18],88% (active)
same,growth inhibition,[9]; at 50.0 µM,85.4% (active)
same,growth inhibition,[10]; at 1.2 µM,-33%
same,growth inhibition,[10]; at 3.7 µM,-15%
same,growth inhibition,[10]; [17],61%
same,growth inhibition,[10]; at 11.0 µM,18%
same,growth inhibition,[10]; at 33.0 µM,73% (active)
same,growth inhibition,[10]; [18],99% (active)
same,growth inhibition,[10]; at 50.0 µM,87.5% (active)
same,growth inhibition,[10]; at 100.0 µM,98% (active)
same,growth inhibition,[11]; at 1.2 µM,4%
same,growth inhibition,[11]; at 3.7 µM,-8%
same,growth inhibition,[11]; at 11.0 µM,56%
same,growth inhibition,[11]; at 33.0 µM,95% (active)
same,growth inhibition,[11]; at 100.0 µM,98% (active)
same,growth inhibition,[12]; at 1.2 µM,-20%
same,growth inhibition,[12]; at 3.7 µM,-19%
same,growth inhibition,[12]; at 11.0 µM,2%
same,growth inhibition,[12]; at 33.0 µM,83% (active)
same,growth inhibition,[12]; at 100.0 µM,98% (active)
same,growth inhibition,[13]; at 1.2 µM,-28%
same,growth inhibition,[13]; at 3.7 µM,-30%
same,growth inhibition,[13]; at 11.0 µM,1%
same,growth inhibition,[13]; at 33.0 µM,71% (active)
same,growth inhibition,[13]; at 100.0 µM,97% (active)
CCCCN(CCCC)CCC(O)c1cc2c(Cl)cc(Cl)cc2c2cc(C(F)(F)F)ccc12 (stereo not drawn),growth inhibition,[1]; at 1.2 µM,1%
same,growth inhibition,[1]; at 3.7 µM,11%
same,growth inhibition,[1]; at 11.0 µM,99% (active)
same,growth inhibition,[1]; at 33.0 µM,98% (active)
same,growth inhibition,[1]; at 100.0 µM,96% (active)
same,growth inhibition,[14]; at 1.2 µM,8%
same,growth inhibition,[14]; at 3.7 µM,19%
same,growth inhibition,[14]; at 11.0 µM,80% (active)
same,growth inhibition,[14]; at 33.0 µM,98% (active)
same,growth inhibition,[14]; at 100.0 µM,93% (active)
same,growth inhibition,[3]; at 1.2 µM,27%
same,growth inhibition,[3]; at 3.7 µM,30%
same,growth inhibition,[3]; at 11.0 µM,99% (active)
same,growth inhibition,[3]; at 33.0 µM,99% (active)
same,growth inhibition,[3]; at 100.0 µM,97% (active)
same,growth inhibition,[4]; at 1.2 µM,24%
same,growth inhibition,[4]; at 3.7 µM,16%
same,growth inhibition,[4]; [17],41%
same,growth inhibition,[4]; at 11.0 µM,98% (active)
same,growth inhibition,[4]; at 33.0 µM,98% (active)
same,growth inhibition,[4]; [18],98% (active)
same,growth inhibition,[4]; at 50.0 µM,87.5% (active)
same,growth inhibition,[4]; at 100.0 µM,95% (active)
same,growth inhibition,[5]; at 1.2 µM,10%
same,growth inhibition,[5]; at 3.7 µM,8%
same,growth inhibition,[5]; [17],53%
same,growth inhibition,[5]; at 11.0 µM,98% (active)
same,growth inhibition,[5]; at 33.0 µM,99% (active)
same,growth inhibition,[5]; [18],98% (active)
same,growth inhibition,[5]; at 50.0 µM,89.7% (active)
same,growth inhibition,[5]; at 100.0 µM,96% (active)
same,growth inhibition,[6]; at 1.2 µM,23%
same,growth inhibition,[6]; at 3.7 µM,20%
same,growth inhibition,[6]; at 11.0 µM,98% (active)
same,growth inhibition,[6]; at 33.0 µM,99% (active)
same,growth inhibition,[6]; at 100.0 µM,96% (active)
same,growth inhibition,[7]; [17],56%
same,growth inhibition,[7]; [18],97% (active)
same,growth inhibition,[7]; at 50.0 µM,86.5% (active)
same,growth inhibition,[8]; at 1.2 µM,22%
same,growth inhibition,[8]; at 3.7 µM,20%
same,growth inhibition,[8]; at 11.0 µM,98% (active)
same,growth inhibition,[8]; at 33.0 µM,99% (active)
same,growth inhibition,[8]; at 100.0 µM,95% (active)
same,growth inhibition,[9]; [17],67%
same,growth inhibition,[9]; [18],96% (active)
same,growth inhibition,[9]; at 50.0 µM,85.5% (active)
same,growth inhibition,[10]; at 1.2 µM,10%
same,growth inhibition,[10]; at 3.7 µM,3%
same,growth inhibition,[10]; [17],-17%
same,growth inhibition,[10]; at 11.0 µM,97% (active)
same,growth inhibition,[10]; at 33.0 µM,99% (active)
same,growth inhibition,[10]; [18],96% (active)
same,growth inhibition,[10]; at 50.0 µM,82.7% (active)
same,growth inhibition,[10]; at 100.0 µM,96% (active)
same,growth inhibition,[11]; at 1.2 µM,-46%
same,growth inhibition,[11]; at 3.7 µM,18%
same,growth inhibition,[11]; at 11.0 µM,98% (active)
same,growth inhibition,[11]; at 33.0 µM,96% (active)
same,growth inhibition,[11]; at 100.0 µM,90% (active)
same,growth inhibition,[12]; at 1.2 µM,14%
same,growth inhibition,[12]; at 3.7 µM,23%
same,growth inhibition,[12]; at 11.0 µM,98% (active)
same,growth inhibition,[12]; at 33.0 µM,99% (active)
same,growth inhibition,[12]; at 100.0 µM,96% (active)
same,growth inhibition,[15]; at 1.2 µM,18%
same,growth inhibition,[15]; at 3.7 µM,18%
same,growth inhibition,[15]; at 11.0 µM,99% (active)
same,growth inhibition,[15]; at 33.0 µM,99% (active)
same,growth inhibition,[15]; at 100.0 µM,95% (active)
same,growth inhibition,[16]; [17],62%
same,growth inhibition,[16]; [18],97% (active)
same,growth inhibition,[16]; at 50.0 µM,82.8% (active)
same,growth inhibition,[13]; at 1.2 µM,26%
same,growth inhibition,[13]; at 3.7 µM,29%
same,growth inhibition,[13]; at 11.0 µM,98% (active)
same,growth inhibition,[13]; at 33.0 µM,99% (active)
same,growth inhibition,[13]; at 100.0 µM,94% (active)
